Reference: PubChem BioAssay (Tox21)
Inconclusive results are not listed. Entries that show only a call come without a potency. The source made the active and inactive calls. Calls follow the shape of the dose curve; as a rule, active = well fitted cell-killing curve with a large enough effect in the repeat runs; inconclusive = weak or mixed curves, or effect the other way; inactive = flat fitted curve, though single readings scatter.

How the values were obtained:
[1] = cAMP Responsive Elements (CRE) small molecule antagonists, cell-based qHTS assay: qHTS cell viability counter screen (AID 2060913); also: nearly all actives have a fitted effect of over 40% in size
Method in brief: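 Cytotoxicity counter screen multiplexed with the CRE-bla antagonist read: HEK293T cells in DMEM with dialyzed FBS and 25 mM HEPES were treated 3 hrs under 0.25 uM final NKH477, then viability measured by CellTiter-Glo luminescence.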

[2] = cAMP Responsive Elements (CRE) small molecule agonists, cell-based qHTS assay: qHTS cell viability counter screen (AID 2060914);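 also: viability read after 3 h of compound exposure; nearly all actives have a fitted effect of over 50% in size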
Method in brief: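 Cytotoxicity counter screen multiplexed with the CRE-bla reporter assay in HEK 293T cells: 3 h compound exposure at 37 °C, followed by CellTiter-Glo luminescence measured in the same wells.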
Potency is read from the fitted curve at half-maximal effect.

Structure (SMILES) | Potency [1] | Potency [2]
NN=C(N)N | inactive | inactive
CCOc1cc(Oc2ccc(C(F)(F)F)cc2Cl)ccc1[N+](=O)[O-] | inactive | inactive
CCC(C)(C#N)N=NC(C)(C#N)CC (stereo unspecified) | inactive | inactive
CCCCN(CCCC)C(=S)[S-].CCCCN(CCCC)C(=S)[S-].[Zn+2] | inactive | inactive
CN(C)N | inactive | inactive
CCC(=O)Nc1ccc(Cl)c(Cl)c1 | inactive | inactive
CCc1ccccc1C | inactive | inactive
COc1ccc(Cc2nccc3cc(OC)c(OC)cc23)cc1OC | inactive | inactive
c1ccc2c(c1)sc1ccccc12 | inactive | inactive
COC1=CC(=O)O[C@@H](CCc2ccccc2)C1 | inactive | inactive
CN1C(=O)CN=C(c2ccccc2)c2cc([N+](=O)[O-])ccc21 | inactive | inactive
Clc1cccc(N2CCNCC2)c1 | inactive | inactive
COP(=O)(NC(C)=O)SC (stereo unspecified) | inactive | inactive
N#Cc1ccc(N(CC(N)=O)CC(F)(F)F)cc1C(F)(F)F | inactive | inactive
O=S(=O)(O)C(F)(F)C(F)(F)C(F)(F)C(F)(F)C(F)(F)C(F)(F)F | inactive | inactive
CCN(N=O)C(N)=O | inactive | inactive
ClP(Cl)(Cl)(Cl)Cl | inactive | inactive
COP(=S)(OC)Oc1cc(Cl)c(I)cc1Cl | inactive | inactive
Cc1cc(Cl)ccc1N | inactive | inactive
Nc1c(Oc2ccccc2)cc(O)c2c1C(=O)c1ccccc1C2=O | inactive | inactive
CCCCCCCCCCOC(=O)c1ccccc1C(=O)OCCCCCCCCCC | inactive | inactive

Structure (SMILES) | Potency [1] | Potency [2]
ClC1=C(Cl)[C@]2(Cl)[C@@H]3[C@@H](Cl)[C@@H](Cl)C[C@@H]3[C@@]1(Cl)C2(Cl)Cl | inactive | inactive
CC#C[C@]1(O)CC[C@H]2[C@@H]3C[C@H](C)C4=CC(=O)CC[C@]4(C)[C@H]3CC[C@@]21C | inactive | inactive
Nc1ccccc1C(=O)O | inactive | inactive
CC(C)(C)OC(=O)c1ncn2c1[C@@H]1CCCN1C(=O)c1c(Br)cccc1-2 | inactive | inactive
O=C(CCl)C(Cl)Cl | inactive | inactive
Clc1cc(C(Cl)(Cl)Cl)cnc1Cl | inactive | inactive
CCSC(=O)N1CCCCCC1 | inactive | inactive
CC1(C)[C@H](C=C(Cl)Cl)[C@@H]1C(=O)O[C@@H](C#N)c1cccc(Oc2ccccc2)c1 | inactive | inactive
CC(C)CC#N | inactive | inactive
C[C@]12CC[C@H]3[C@@H](CCC4=CC(=O)CC[C@@H]43)[C@@H]1CC[C@@H]2OC(=O)CCC1CCCCC1 | inactive | inactive
CCOC(=O)c1ccccc1C(=O)OCC | inactive | inactive
CCC1(c2ccccc2)CCC(=O)NC1=O (stereo unspecified) | inactive | inactive
O=C(CCCCl)c1ccc(F)cc1 | inactive | inactive
C=CC(=O)OCCCCOC(=O)C=C | inactive | inactive
COP(=S)(OC)Oc1ccc(Sc2ccc(OP(=S)(OC)OC)cc2)cc1 | inactive | inactive
Oc1ccc(Cl)c(Cl)c1 | inactive | inactive
CCCN1CCC[C@@H]2Cc3[nH]ncc3C[C@H]21 | inactive | inactive
CCC(C)(C)c1cc(-n2nc3ccccc3n2)c(O)c(C(C)(C)CC)c1 | inactive | inactive
CCN(CC)C1CCCCC1 | inactive | inactive
CCCCCCCCCCCCCl | inactive | inactive
CCCCc1ccccc1 | inactive | inactive

Structure (SMILES) | Potency [1] | Potency [2]
C[C@]12CC[C@H]3[C@@H](CCC4=CC(=O)CC[C@@H]43)[C@@H]1CC[C@@H]2OC(=O)CCc1ccccc1 | inactive | inactive
Cc1ccc2cc3c(ccc4ccccc43)c3c2c1CC3 | inactive | inactive
O=S(=O)(c1ccccc1)c1ccccc1 | inactive | inactive
N[C@@H](Cc1ccc(N(CCCl)CCCl)cc1)C(=O)O | inactive | inactive
CCOP(=S)(OCC)SCSP(=S)(OCC)OCC | inactive | inactive
COc1ccc(CN2CCNCC2)c(OC)c1OC | inactive | inactive
ClCCOCCCl | inactive | inactive
CN(C)C1CSSSC1 | inactive | inactive
CC1C(=O)C[C@]2(C(C)C)C[C@H]12 (stereo partly specified) | inactive | inactive
Cc1ccc(N)cc1Cl | inactive | inactive
CCCCCCCCCCCC#N | inactive | inactive
COC(=O)C1(O)c2ccccc2-c2ccccc21 | inactive | inactive
CC(C)(C)C(=O)C(Oc1ccc(Cl)cc1)n1cncn1 (stereo unspecified) | inactive | inactive
Cc1nc2ccccc2c(=O)n1-c1ccccc1Cl | inactive | inactive
CCCC[N+]1(C)CCCCC1 | inactive | inactive
O=[N+]([O-])c1cccc2cccc([N+](=O)[O-])c12 | inactive | inactive
c1ccc2c(c1)CCCC2 | inactive | inactive
CC1CCC(C(C)C)C(OC(=O)c2ccccc2N)C1 (stereo unspecified) | 47.9 µM (active) | 53.7 µM (active)
CCOC(=O)CC(=O)CCl | inactive | inactive
O=P(Oc1ccccc1)(Oc1ccccc1)Oc1ccccc1 | inactive | inactive
COC(=O)c1ccccc1S(=O)(=O)NC(=O)Nc1nc(C)cc(C)n1 | inactive | inactive
